Active and inactive are the calls of the source. No rule for the calls is given here.
Experiment: inhibition of Brca1/Bard1 split-luciferase complementation, confirmation, counter-screen for Mdm2/MdmX interaction inhibitor project, luminescence, single concentration (AID 504668)
Settings: Brca1/Bard1 bimolecular luciferase complementation counterscreen, at 8 µM, active compounds read high

Which inhibition does the source give for `O=C(CCl)N1N=C(c2ccco2)CC1c1ccco1` (configuration not stated) here?
Its inhibition is 31.2% (active).

With `CN1CCN(C(c2ccc(C(F)(F)F)cc2)c2ccc3cccnc3c2O)CC1` (configuration not stated) as the compound, how does the inhibition read?
Its inhibition is 27.9% (active).

With `CC(C)(C)c1ccc(-c2nnc3sc(-c4ccccn4)nn23)cc1` as the compound, how does the inhibition read?
Its inhibition is 30.2% (active).

For `CC(=O)NC(c1cccc([N+](=O)[O-])c1)c1ccc2cccnc2c1O` (configuration not stated), which inhibition is on record?
Its inhibition is 23.7% (active).

With `CCOC(=O)c1cccc2c1-c1ccccc1/C2=N/O` as the compound, how does the inhibition read?
The inhibition was 30.6% (active).

Which inhibition does the source give for `O=S(=O)(c1ccc(Cl)cc1)N1CCN(Cc2ccc(O)c3ncccc23)CC1` here?
Its inhibition is 25% (active).

Which inhibition does the source give for `CCOC(=O)/C=C/C(=O)Nc1ccc(Oc2ccccc2)cc1` here?
Its inhibition is 24.1% (active).

With `O=c1c2ccccc2nc(N/N=C/c2c(O)ccc3ccccc23)n1O` as the compound, how does the inhibition read?
The inhibition was 35.9% (active).

For `O=C(Nc1nc(-c2ccccn2)cs1)c1ccccc1-n1cnnn1`, which inhibition is on record?
Its inhibition is 29.6% (active).

For `Cc1conc1NC(c1cccs1)c1ccc2cccnc2c1O` (configuration not stated), which inhibition is on record?
Its inhibition is 31.8% (active).

For `S=C(Nc1ccc(Cl)c(Cl)c1)NC1CCN(Cc2ccccc2)CC1`, which inhibition is on record?
Its inhibition is 28.5% (active).

Which inhibition does the source give for `CN1CCN(C(=O)CCCN2C(=O)/C(=C/c3cccc(Br)c3)SC2=S)CC1` here?
Its inhibition is 29.2% (active).

For `Cc1ccc(S(=O)(=O)CCc2nc3ccccc3n2CCC#N)cc1`, which inhibition is on record?
Its inhibition is 32.2% (active).

With `C=CC[n+]1c(/C=C2\C=Cc3cc(C)ccc3N2CC)ccc2ccccc21` as the compound, how does the inhibition read?
The inhibition was 28.5% (active).

Which inhibition does the source give for `C/C(=N\NC(=O)c1cccc2ccccc12)c1ccccn1` here?
The inhibition was 29.9% (active).

Which inhibition does the source give for `CCCC(=O)NC(c1ccc(OC)c(OC)c1)c1cc(Cl)c2cccnc2c1O` (configuration not stated) here?
Its inhibition is 27.9% (active).

With `COc1cccc(/C=N/NC(=O)c2c(C)nc3ccc(Br)cn23)c1O` as the compound, how does the inhibition read?
Its inhibition is 32.3% (active).

From PubChem BioAssay
